# High-throughput results deposited in PubChem by National Center for Advancing Translational Sciences (NCATS).
# Most compounds without a hit are left out; they make up all but 12% or so of the library.
# Sfp PPTase inh = inhibitors of Bacillus subtilis Sfp phosphopantetheinyl transferase; Biochemical Sfp PPTase activity, qHTS; Potency, µM, for the others: largest response in the series, negative = inhibition, actives largely listed as inhibitors; 310,000 tested, 3.5% active;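 further: the enzyme is Sfp with the accession as filed and its product quenches rhodamine fluorescence; 0% = enzyme reaction without inhibitor and -100% = no enzyme wells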
#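 Step 1, compound plus 15 nM Sfp-PPTase, 15 min, room temperature. Step 2, add rhodamine-CoA (5 uM) and BHQ-2-YbbR (12.5 uM). Step 3, read 525/598 nm fluorescence at 0 and 30 min.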
# ALDH1A1 block = blocks purified human ALDH1A1 activity; P00352; Purified ALDH1A1, NADH fluorescence, propionaldehyde substrate; Potency, µM (titrated, usually from 75.3 µM), inactives show top-dose activity, negative = inhibition, usual class: inhibitors; 220,000 tested, 7.3% active; active means well fitted inhibition curve with a large enough effect, not every such curve was filed as active; inconclusive means small, poorly fitted or top-dose-only effect, or another doubt; inactive means no such curve, though single readings can be large or run the other way;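 further: plate controls were no enzyme wells and a reference inhibitor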
# PLK1 PBD block = PLK1 (human) polo-box domain binding inhibition. 360,000 tested, 2.8% active. P53350. Potency, µM, inactives show max response, negative = inhibition, most hits filed as inhibitors. Plk1 PBD binding of FITC phosphopeptide, fluorescence polarization; further: series mostly up to about 57 µM; nearly all actives have a fitted effect of over 65% in size
# Gal4-VP16 FLuc = Gal4-VP16 reporter inhibition counter-screen; Drosophila S2 Gal4-VP16 UAS-luciferase, luminescence, 20 h; Potency, µM (series often up to 53.6 µM), for the others: top-dose activity, negative = inhibition, actives largely listed as inhibitors; 310,000 tested, 3.5% active; AID 2546;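 further: Gal4-VP16 expression switched on by copper sulfate through the metallothionein promoter; nearly all actives have a fitted effect of over 50% in size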
# RORg inh = inhibitors of mouse ROR gamma transcriptional activity; P51450; Drosophila S2 Gal4-RORgamma UAS-luciferase reporter, 20 h; Potency, µM (top dose mostly 53.6 µM), inactives show top-dose activity change, negative = inhibition, actives largely listed as inhibitors; 310,000 tested, 5.4% active; AID 2551; further: nearly all actives have a fitted effect of over 60% in size
# Target sequence (P51450 whole entry, looked up, the tested form may be a part): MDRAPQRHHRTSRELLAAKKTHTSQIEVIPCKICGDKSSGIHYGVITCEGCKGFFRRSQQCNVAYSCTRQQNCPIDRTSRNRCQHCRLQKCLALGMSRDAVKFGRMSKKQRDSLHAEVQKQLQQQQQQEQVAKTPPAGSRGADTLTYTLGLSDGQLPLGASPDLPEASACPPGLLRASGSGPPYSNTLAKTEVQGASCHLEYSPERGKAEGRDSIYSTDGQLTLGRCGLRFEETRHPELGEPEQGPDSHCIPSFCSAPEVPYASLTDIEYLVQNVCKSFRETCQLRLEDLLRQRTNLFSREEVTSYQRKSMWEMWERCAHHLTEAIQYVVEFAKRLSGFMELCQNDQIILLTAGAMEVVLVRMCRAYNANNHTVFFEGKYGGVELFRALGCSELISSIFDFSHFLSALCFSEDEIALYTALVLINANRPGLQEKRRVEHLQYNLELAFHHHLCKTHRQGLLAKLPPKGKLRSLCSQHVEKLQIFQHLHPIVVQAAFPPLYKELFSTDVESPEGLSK
#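 Drosophila Schneider cells stably carrying a metallothionein-driven Gal4 DBD–ROR gamma fusion and a UAS-Photinus luciferase reporter were exposed to compound for 1 hr, then induced with copper sulfate (700 uM final) for 20 hr at ambient temperature before luminescence reading.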
# * = called active by the depositor; ? = inconclusive; / = no result shown; ! = repeats disagree; [ ] = dose if it differs, or a comment. Unless noted, the call rests on the fitted dose curve; in most records, active means well fitted curve in the direction sought with a large enough effect; inconclusive means small, poorly fitted or top-dose-only effect, or another doubt; inactive means no such curve, though single readings can be large; an effect the other way counts as inactive or inconclusive. Unless noted, on the % scale 0 is the no-effect control and ±100 the full control effect; potency means the concentration at half of the fitted maximal effect.
SMILES,Sfp PPTase inh,ALDH1A1 block,PLK1 PBD block,Gal4-VP16 FLuc,RORg inh
O=C(O)c1cccc(N2C(=O)c3ccc4c5c(ccc(c35)C2=O)C(=O)N(c2cccc(C(=O)O)c2)C4=O)c1,-1.8%,/,-6.5%,-1.1%,-3.2%
CC(=O)c1cccc(NC(=S)NC2CCCCCCC2)c1,-1.3%,/,-16.1%,12.6µM*,3.16µM*
CN(c1ccc(C(=O)N2CCN(c3ccc(F)cc3)CC2)cc1)S(C)(=O)=O,5.4%,11.9%,3.36µM*,5.0%,-29.0%
Cc1ccc(S(=O)(=O)CCC(=O)c2cccc([N+](=O)[O-])c2)cc1,22.4µM*,/,3.77µM*,5.01µM*,3.98µM*
O=C(CC(=O)NCCc1ccccc1)NCCc1ccccc1,15.8%,/,0.2%,3.0%,18.6%
N#CC1=C(N)OC2=C(C(=O)CC(c3ccccc3)C2)C1c1ccc2c(c1)OCO2 (centres undefined),-5.8%,11.2µM*,4.6%,-11.7%,?
CCCC(C)NC(=O)c1cc(C(=O)OC)cc([N+](=O)[O-])c1 (centres undefined),-1.5%,-4.4%,-4.8%,4.1%,-1.5%
CCc1ccc(C2NC(=S)NC3=C2C(=O)CC(C)(C)C3)cc1 (centres undefined),-1.4%,2.51µM*,-12.7%,?,?
COc1ccc(/C=C2/C(=O)N(Cc3ccccc3)N=C2C)cc1,11.8%,?,?,?,?
O=C1Nc2ccc(NS(=O)(=O)c3cccs3)c3cccc1c23,-9.1%,15.8µM*,-7.1%,-6.1%,-12.0%
CCN(CC)c1ccc(/C=N/NC(=O)CCC(=O)NCc2ccccc2)c(O)c1,-4.8%,-11.4%,-9.4%,?,3.16µM*
Cc1ccc(N2CC(C(=O)NCc3ccc4c(c3)OCO4)CC2=O)cc1C (centres undefined),-3.4%,14.1µM*,-2.4%,-17.1%,1.9%
COCCNc1nc(Nc2ccc(Cl)cc2F)c2sccc2n1,/,/,-12.6%,/,/
CCN(CC)c1ccc(/C=N/NC(=O)c2ccc(O)cc2)cc1,-4.2%,?,/,2.51µM*,1.12µM*
O=C(Cn1nnc(-c2ccccc2-n2cnnn2)n1)c1ccccc1,-6.9%,12.6µM*,-0.1%,-10.8%,28.9%
CC(NC(=S)Nc1cccc(F)c1)C(c1cccs1)N1CCOCC1 (centres undefined),17.7%,/,5.6%,?,8.91µM*
Cc1ccc2nc(NCc3ccco3)c(C=NCc3ccco3)c(=O)n2c1,-2.1%,?,-1.1%,-6.3%,33.0%
CC(Sc1nnnn1-c1ccccc1)C(=O)Nc1ccc(Cl)cn1 (centres undefined),-1.4%,5.01µM*,-4.0%,?,?
CCC1(CC)C(C#N)C(=O)NC(=O)C1C#N (centres undefined),/,/,2.2%,/,/
COc1cccc(CNC(=O)[C@@H]2CCCN2C(=O)[C@H]2CCCCN2C(=O)OC(C)(C)C)c1,/,/,0.8%,/,/
C/C(Cc1ccccc1)=N\NC(=O)c1ccccn1,50.1µM*,/,-0.4%,0.5%,0.5%
S=c1[nH]nc(-c2cccc(Cl)c2)n1/N=C/c1ccco1,50.1µM*,/,-21.4%,?,?
CCOC(=O)N=Nc1c(O)n(CC(=O)OC)c2ccccc12,6.7%,7.08µM*,-21.3%,4.3%,3.5%
CC1=CC2(C)NC(=O)C(C)C12 (centres undefined),/,/,1.9%,/,/
CCCN(CCc1cccs1)[C@H]1CCc2c(O)cccc2C1,-2.1%,/,/,-14.7%,-1.1%
SMILES,Sfp PPTase inh,ALDH1A1 block,PLK1 PBD block,Gal4-VP16 FLuc,RORg inh
O=C(Nc1nccs1)c1ccc(Cl)c(S(=O)(=O)N2CCOCC2)c1,3.8%,-7.9%,1.8%,?,15.8µM*
COc1ccc(N/C=C(\[N+](=O)[O-])S(=O)(=O)c2ccccc2)cc1,9.3%,/,29.9µM*,-5.7%,-24.2%
NCCC[C@@H](CC(=O)N[C@@H]1CCNC[C@H]1C(=O)N[C@H](CC(=O)N[C@@H](CCC(=O)O)CC(=O)O)Cc1ccccc1)NC(=O)C[C@H](Cc1c[nH]c2ccccc12)NC(=O)[C@@H]1CCCC[C@H]1N,4.5%,-1.6%,/,2.0%,-1.2%
COc1ccc(Cl)cc1Cn1c(C)c(C(=O)NCc2ccc(F)cc2)sc1=O,/,/,-3.6%,/,/
CCOC(=O)c1cc(CC)sc1/N=C/C1=C(O)CC(C)(C)CC1=O,-3.3%,11.2µM*,3.4%,6.4%,14.0%
Cc1cc(Br)ccc1NC(=S)NCCc1ccccc1,11.0%,/,-2.0%,6.31µM*,2.51µM*
C=CCNC(=O)c1nc2ccccc2s1,-8.0%,7.2%,0.6%,-28.4%,21.6%
Cn1c(NC(=O)COc2ccccc2)cc(=O)n(C)c1=O,7.6%,25.1µM*,-27.2%,-2.3%,28.0%
CO[C@@]1(NC(=O)Cc2cccs2)C(=O)N2C(C(=O)O)=C(COC(N)=O)CSC21 (some centres undefined),-27.5%,-4.2%,/,5.0%,29.7%
Cc1cc(C)cc(NC(=S)/C(=C(\[O-])c2ccc(Cl)s2)[n+]2cccc(C)c2)c1,-20.5%,25.1µM*,?,7.0%,-43.9%
CC1CN(c2ccc([N+](=O)[O-])cc2Cl)CCN1S(C)(=O)=O (centres undefined),?,/,-18.0%,-16.4%,23.7%
COc1ccc(/C=N/Nc2nc(C)cc(-c3ccccc3)n2)cc1OC,6.6%,/,53.7%,?,11.2µM*
CC(NC(=O)CCn1c(=S)[nH]c2ccsc2c1=O)c1ccccc1 (centres undefined),11.0%,0.9%,-10.9%,-1.2%,-24.7%
CCOc1cc(NC(=S)NCc2ccco2)c(OCC)cc1NC(=O)C1CC1,8.9%,6.8%,-6.1%,?,11.2µM*
COc1ccc(CN2C(=O)NC3(CCCCCC3)C2=O)cc1F,12.3%,-9.0%,3.36µM*,0.0%,43.7%
COC(=O)c1ccc(S(=O)(=O)NCCSc2nnc3c4ccccc4n(C)c3n2)cc1,6.7%,15.8µM*,-5.3%,4.6%,2.5%
CC1CCCN(S(=O)(=O)c2cccc(C(=O)NCCCN3CCCC3=O)c2)C1 (centres undefined),/,/,-12.5%,/,/
CCCCCC(O)(CCN1CCCCC1)c1ccc(OCC)cc1 (centres undefined),-13.1%,1.78µM*,16.8µM*,-2.2%,-4.9%
CC1(C)CC(=O)c2cc(N=C/C(C(=O)c3ccccc3)=C(\O)c3ccccc3)c(=O)oc2C1,-6.8%,?,23.8µM*,?,?
Cc1cc(NC(=O)CSc2nnc(Nc3ccccc3C)s2)no1,5.5%,3.9%,21.2µM*,-11.8%,-14.9%
CC1(C)CNC(=O)c2sc(N3CCCCC3)nc2C1,18.1%,-6.4%,-11.1%,18.9%,35.6%
CC(C(=O)OCC(=O)c1ccccc1)N1C(=O)c2ccccc2C1=O (centres undefined),-8.2%,-4.7%,29.9µM*,-6.5%,25.7%
